Measurements as given in PubChem BioAssay AID1700 (The Scripps Research Institute Molecular Screening Center, 2009).
Hit rate of the full screen: of about 290,000 compounds, about 670 (0.23%) were called active.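 How the source made its calls: active means inhibition above a per-plate limit of that plate's mean compound inhibition plus 3 SD (cut at about 60% in these data); inactive means the rest.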 Shown is part of a subset that was picked to be rich in actives.

Assay: KLF5 expression inhibitors, primary screen, DLD-1 cells, luminescence (AID 1700);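 further: 0% = DMSO wells and 100% = LY294002 at 200 µM; higher means less KLF5 promoter-driven luciferase light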
Details: DLD-1 KLF5 promoter-luciferase reporter, at 5 µM, active compounds read high
With `Cc1ccc(/C=N/NC(=O)c2cc3ccccc3cc2O)o1` the inhibition was -47.3% (inactive). In the case of `CN(NC(=O)c1ccccc1F)c1nc(C(F)(F)F)nc2ccccc12`, the inhibition is reported as 68.7% (active). With `CC(=O)NCC(=O)NC1CCCc2c1cnn2-c1ccccc1F` (configuration not stated) the inhibition was -24.6% (inactive). For `Cc1ccc(O)c(CNc2nc3ccccc3[nH]2)c1`, the inhibition was -87.9% (inactive). For `Cc1ccc(-c2csc(NC3OC(=O)c4ccccc43)n2)cc1` (configuration not stated), the inhibition was 9.97% (inactive). With `CCNC(=O)CCc1nc(-c2ccc(C)cc2)no1` the inhibition was -43.2% (inactive). For `O=C(CCNC(=O)C1CCN(S(=O)(=O)c2ccccc2)CC1)NC1CC1`, the inhibition was -34.7% (inactive). For `CC(C)CNS(=O)(=O)c1ccc(C(=O)Nc2ccc3c(c2)OCO3)cc1`, the inhibition was -18.9% (inactive). In the case of `CCCCCNC(=O)C1c2ccccc2Oc2ccccc21`, the inhibition is reported as -20.8% (inactive). In the case of `O=C(CSc1ccc(-c2ccccn2)nn1)Nc1ccccc1`, the inhibition is reported as -2% (inactive). In the case of `CS(=O)(=O)c1ccc2nnn(OCC(=O)Nc3cccc(C#N)c3)c2c1`, the inhibition is reported as -3.59% (inactive). For `CCCc1ccc(OCC(O)CN2CCN(CCO)CC2)cc1` (configuration not stated), the inhibition was 7.32% (inactive). In the case of `COc1ccc(NC(=O)c2cc(-c3ccc(C)cc3)on2)cc1`, the inhibition is reported as -28.2% (inactive). With `CSc1nc(N(C)NC(=O)c2cccc(C)c2)c2ccccc2n1` the inhibition was 83.5% (active). In the case of `CCCCCCn1c(CN2CCCCC2)nc2c1c(=O)n(C)c(=O)n2C`, the inhibition is reported as 0.95% (inactive). With `Cc1cc(Cl)c2oc(C(=O)N(C)C(C)c3ccccn3)c(C)c2c1` (configuration not stated) the inhibition was -79% (inactive). With `Cc1ccn2c(=O)c(C(=O)NCCC3=CCCCC3)c(O)nc2c1` the inhibition was 2.41% (inactive). For `COc1cccc(-c2cc(C(=O)N3CCN(c4ccccc4OC)CC3)no2)c1`, the inhibition was -15.2% (inactive). For `CCOC(=O)N1CCN(S(=O)(=O)c2ccc(-n3cnnn3)cc2)CC1`, the inhibition was -18.3% (inactive). With `CCOc1cc(-c2conc2N)cc(OCC)c1OCC` the inhibition was 5.84% (inactive). For `COc1cc2c(cc1OC)CN(C(=O)c1ccc(S(=O)(=O)N3CCCCCC3)cc1)CC2`, the inhibition was -28.3% (inactive). In the case of `O=C(NCCc1ccccc1)C(=O)NCC1OCCN1S(=O)(=O)c1cccs1` (configuration not stated), the inhibition is reported as -36.9% (inactive). With `COc1ccc(NC(=O)CCCN2C(=O)C(c3ccccc3)Oc3cccnc32)cc1` (configuration not stated) the inhibition was -1.26% (inactive). With `Cc1ccc(S(=O)(=O)N(C)CC(=O)NCCc2c[nH]c3ccccc23)cc1` the inhibition was -25.4% (inactive). In the case of `Cc1ccc(CNC(=O)CCS(=O)(=O)c2ccc3c(c2)CC(C)N3C(=O)C2CC2)o1` (configuration not stated), the inhibition is reported as -9.9% (inactive). With `Cc1ccc2[nH]c(=O)c(CN(CCCN(C)C)C(=O)Nc3cccc(Cl)c3)cc2c1` the inhibition was 109% (active). For `CCCCCCCCn1c2c(c(=N)c3c1CCC3)CCCC2`, the inhibition was 72.8% (active). In the case of `O=c1[nH]c(NCCO)nnc1Cc1ccc(Cl)cc1`, the inhibition is reported as -8.33% (inactive). In the case of `COc1ccc2[nH]cc(CCN3C(=O)c4ccc(C(=O)O)cc4C3=O)c2c1`, the inhibition is reported as -177% (inactive). In the case of `Cc1ccc(NC(=S)NCCc2ccc(Cl)cc2)c(C)c1`, the inhibition is reported as -19% (inactive). With `CCOC(=O)c1ccc(NC(=O)Cc2cccs2)cc1` the inhibition was -60.6% (inactive). For `Cc1cccc(C)c1OCCN1CCOCC1`, the inhibition was -15.7% (inactive). In the case of `O=C1CSc2ccc(S(=O)(=O)NCc3ccccc3)cc2N1`, the inhibition is reported as 11.2% (inactive). With `CCOc1ccc(Cn2nnc(C(=O)NCc3ccccc3)c2N)cc1` the inhibition was -14.8% (inactive). For `O=C(Nc1ccccc1C(=O)NCC1CCCO1)c1ccccc1F` (configuration not stated), the inhibition was -10.3% (inactive). In the case of `O=c1cc(-c2ccccc2)[nH]c2cc(F)ccc12`, the inhibition is reported as 73.5% (active). For `CC/C(=N\NC(=O)c1c(C)nc2ccccn12)c1ccc(Cl)cc1`, the inhibition was -19.6% (inactive). In the case of `c1ccc(-n2nc3ccccc3n2)cc1`, the inhibition is reported as -2.18% (inactive). With `Cc1ccc(CNC(=O)CCNS(=O)(=O)c2ccc(Br)s2)cc1` the inhibition was -6.34% (inactive). With `COc1cccc(N(CC(=O)NC2CCCCCC2)S(=O)(=O)c2ccccc2)c1` the inhibition was -3.24% (inactive). With `CCOC(=O)CSC1=C(C#N)C(c2ccco2)C(C(=O)OCc2ccccc2)=C(C)N1` (configuration not stated) the inhibition was -11.8% (inactive). In the case of `CCCC(C(=O)n1nc(C)cc1C)C(NS(=O)(=O)c1ccc(C)cc1)c1ccccc1` (configuration not stated), the inhibition is reported as -5.65% (inactive). For `O=C(NC(Nc1nc2ccc([N+](=O)[O-])cc2s1)(C(F)(F)F)C(F)(F)F)c1ccccc1`, the inhibition was 67.7% (active). With `CCc1ccc(/C=N/NC(=O)c2nnn(-c3nonc3N)c2CN2CCc3ccccc32)cc1` the inhibition was 9.12% (inactive). In the case of `Cc1nn2c(c1-c1ccccc1)N=C(c1ccco1)CC2c1ccccc1` (configuration not stated), the inhibition is reported as -26.4% (inactive). For `COc1cccc(/C=N/Nc2ccc(Cl)nn2)c1`, the inhibition was -91.5% (inactive). In the case of `O=C(Nc1nonc1-c1ccc(Cl)cc1)c1ccco1`, the inhibition is reported as -1.44% (inactive). With `O=C(CN1CCC(O)(c2cccc(C(F)(F)F)c2)CC1)NCCc1ccccc1` the inhibition was -13% (inactive). For `Cc1ccc(NC(=S)NCc2ccccc2Cl)c(C)c1`, the inhibition was -3.59% (inactive). For `Nc1ccc2nn(-c3ccc(Cl)cc3)nc2c1`, the inhibition was 97.7% (active). In the case of `Cc1cccc(NC(=O)CSCC(=O)Nc2nnc(C3CC3)s2)c1`, the inhibition is reported as -22.8% (inactive). With `CSc1ccc(/C=N\NC(=O)COc2ccc(Cl)cc2Br)cc1` the inhibition was -9.23% (inactive). For `O=C(NCc1cc(F)cc(C(F)(F)F)c1)C1CCC(=O)N(C2CCCC2)C1` (configuration not stated), the inhibition was 11.8% (inactive). In the case of `Cc1cc(Oc2ccc(Cl)cc2)nc(SCC(=O)c2ccccc2)n1`, the inhibition is reported as -18.8% (inactive). For `O=C(CCn1nnnc1CN1CCOCC1)N1CCC(c2ccccc2Cl)C1` (configuration not stated), the inhibition was -1.39% (inactive). For `Cc1ccc(NC(=S)Nc2ncccc2C)c(C)c1`, the inhibition was 79.6% (active). For `CCc1ccccc1S(=O)(=O)Cc1ccc(C(=O)NCCc2ccccc2)o1`, the inhibition was -41.4% (inactive). In the case of `COc1ccc(/C=C(\C#N)c2c[nH]c3ccccc23)cc1`, the inhibition is reported as 62.4% (active). For `Clc1ccc(N/N=C/c2cccs2)nn1`, the inhibition was -13.3% (inactive). With `CCN(CC)N=Nc1cccc(NC(C)=O)c1` the inhibition was -51.2% (inactive). In the case of `COc1ccc(NC(=O)C(C)N2c3cccc4cccc(c34)S2(=O)=O)c(OC)c1` (configuration not stated), the inhibition is reported as -5.03% (inactive). For `Cc1csc(NC(=O)CSc2nnc(-c3cccnc3)o2)n1`, the inhibition was -90.3% (inactive). For `CN(c1ccccc1)S(=O)(=O)c1ccc2[nH]c(=O)[nH]c2c1`, the inhibition was -38.8% (inactive). In the case of `NC(=O)c1ccc(Nc2ccc3nonc3c2[N+](=O)[O-])cc1`, the inhibition is reported as -33% (inactive). For `O=C(Nc1cccc(Cl)c1)c1cc(S(=O)(=O)N2CCCCC2)c[nH]1`, the inhibition was -39.1% (inactive). In the case of `COc1ccccc1N1CCN(C(=O)c2cc(=O)c3cc(C)ccc3o2)CC1`, the inhibition is reported as 15.1% (inactive). In the case of `Cc1ccc2nc(-c3ccc(Br)cc3)cn2c1`, the inhibition is reported as 48.8% (inactive). In the case of `COc1ccc(CS(=O)/C(Cl)=C(/Cl)C(=O)Nc2ccc(OC)nc2)cc1` (configuration not stated), the inhibition is reported as 100% (active). For `O=C(CSc1nc(C2CC2)nc2ccccc12)Nc1cccc(O)c1`, the inhibition was -13.5% (inactive). With `O=C(c1cc(-c2ccc(Cl)cc2)on1)N1CCN(c2ccccc2)CC1` the inhibition was -69.1% (inactive). For `COC(=O)c1cccc(C(=O)N2CCCC(Nc3ccc4c(c3)OCCO4)C2)c1` (configuration not stated), the inhibition was -10.2% (inactive). With `N#Cc1ccc(C(=O)Nc2nc(-c3cccs3)c(C(=O)C(F)(F)F)s2)cc1` the inhibition was 16.3% (inactive). In the case of `O=C(COc1ccc(Cl)cc1)NCCS(=O)(=O)N1CCN(c2ccc(F)cc2)CC1`, the inhibition is reported as -3.45% (inactive). With `Cc1cc(N)n2nc(-c3ccc(C(C)(C)C)cc3)cc2n1` the inhibition was -77.7% (inactive). For `Cc1ccc(CSc2nsc(C)c2C#N)cc1`, the inhibition was -19.4% (inactive). For `Cc1ccc(CNC(=O)C2CCN(S(=O)(=O)c3ccc4nc5c(c(C(=O)O)c4c3)CC(C)CC5)CC2)cc1` (configuration not stated), the inhibition was -5.44% (inactive). For `Cc1ccccc1N1CCN(S(=O)(=O)c2ccc3ccccc3c2)CC1`, the inhibition was -6.9% (inactive). For `CC(C)C(C)NC(=O)COc1nc2ccccc2nc1N(C)C1CCCCC1` (configuration not stated), the inhibition was -6.02% (inactive). With `Cc1cccc(C(=O)NCCCN(C)CCCNC(=O)c2cccc(C)c2)c1` the inhibition was -59.8% (inactive). For `CC(C)Oc1ccc(/C=N/NC(=O)c2nnn(-c3nonc3N)c2CN(C)C2CCCCC2)cc1`, the inhibition was -15.7% (inactive). With `COc1ccc(-c2cc(=O)oc3cc(OCC(=O)N(C)C4CCS(=O)(=O)C4)ccc23)cc1` (configuration not stated) the inhibition was -4.99% (inactive). In the case of `CCn1c(SCC(=O)Nc2nccs2)nnc1-c1ccco1`, the inhibition is reported as -15.7% (inactive). In the case of `COc1ccc(S(=O)(=O)n2nc(C)c(S(=O)(=O)N3CCOCC3)c2C)cc1`, the inhibition is reported as -33.4% (inactive). For `CC(=O)N1CC(=O)N(CC(=O)Nc2ccc(Br)cc2)C1=S`, the inhibition was -0.85% (inactive). For `COc1ccc(OC)c(CCNC(=O)c2nn(C)c3c2CS(=O)(=O)c2ccccc2-3)c1`, the inhibition was -12.5% (inactive). With `COc1ccc(Nc2cc(C)nc(-n3nc(C)cc3C)n2)cc1` the inhibition was 75.5% (active). In the case of `CCOC(=O)C(C)Sc1nc2ccccc2c(=O)n1CC1CCCCC1` (configuration not stated), the inhibition is reported as -3.75% (inactive). For `COc1ccc(C(=O)NN(C)c2nc(-c3ccccc3)cc(C)c2S(C)(=O)=O)cc1`, the inhibition was -7.27% (inactive). For `COc1ccccc1C1C2=C(COC2=O)Nc2cc3c(cc21)OCO3` (configuration not stated), the inhibition was 75.8% (active). With `CCN1CCCC1CNC(=O)c1cc2cc(OC)c(OC)cc2[nH]1` (configuration not stated) the inhibition was -5.17% (inactive). In the case of `O=C(NCc1ccccc1)C(c1ccccc1)N(C(=O)c1csnn1)c1ccc(F)cc1` (configuration not stated), the inhibition is reported as -8.26% (inactive). With `CCOc1ccccc1NC(=O)Cn1nnc(C(=O)NCc2cccs2)c1N` the inhibition was 72.7% (active). With `C/C(=N\Nc1nncc2ccccc12)c1ccc(Cl)c([N+](=O)[O-])c1` the inhibition was -127% (inactive). For `CN(CCO)c1ccc(/C=N/Nc2nncc3ccccc23)cc1`, the inhibition was 68.3% (active). With `C=CCn1c(=O)c(C(=O)NCc2ccc3c(c2)OCO3)c(O)c2ccccc21` the inhibition was -23.1% (inactive). For `CCn1c(SCC(=O)Nc2nccs2)nnc1-c1ccncc1`, the inhibition was 102% (active). For `Cc1ccc2c(c1)N(S(=O)(=O)c1cc(-c3cc(C)no3)ccc1C)CCO2`, the inhibition was -37.9% (inactive).
